Molecules are shown by their SMILES. Values joined by “and” are separate entries in the source; they are usually repeats but may differ in a detail not shown here. Equal values may be shown once. Results filed as inconclusive are left out. A structure can be active in one record and inactive in another. Active and inactive are the calls of the source. Unless noted, calls come from the whole dose curve; as a rule, active = well fitted curve in the direction sought with a large enough effect in the repeat runs; inconclusive = weak or mixed curves; inactive = no such curve, though single readings can be large; an effect the other way counts as inactive or inconclusive.

Experiment [1] in a line: qHTS assay to identify small molecule antagonists of the estrogen related receptor (ERR) signaling pathway from Tox21 library - cell viability counter screen (AID 1224834). Note: nearly all actives have a fitted effect of over 30% in size. Note: potency is the fitted concentration of half-maximal effect. In outline: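 ERR cells, 2,000/well; 6 h settle at 37 C/5% CO2; pin-tool compound transfer in DMSO; 17.5 h at 37 C; CellTiter-Fluor, 30 min; fluorescence intensity.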
Experiment [2] has as its target Luciferin 4-monooxygenase (Photinus pyralis) (UniProt P08659). As to the kind of experiment: qHTS assay to identify small molecule inhibitors of firefly luciferase (AID 1224835). Note: nearly all actives have a fitted effect of over 25% in size. Note: potency is the fitted concentration of half-maximal effect. The method, boiled down:
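Quantitative HTS format; KM concentrations of both substrates. Purified P. pyralis FLuc activity quantified from luminescence images.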

A short description of experiment [3]: qHTS assay to identify small molecule agonists of the constitutive androstane receptor (CAR) signaling pathway - cell viability counter screen (AID 1224836). Note: nearly all actives have a fitted effect of over 45% in size. The method, boiled down: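 Fluorescence from CellTiter-Fluor indicates live cells after 23 h exposure. The human hepatoma line expresses hCAR and a CYP2B6-2.2kb reporter. Incubation medium contains 0.75 uM PK11195 (final).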

Experiment [4] addresses Nuclear receptor subfamily 1 group I member 3 (Homo sapiens) (UniProt Q14994). As to the kind of experiment: qHTS assay to identify small molecule agonists of the constitutive androstane receptor (CAR) signaling pathway (AID 1224839). Note: nearly all actives have a fitted effect of over 15% in size. Note: potency is the fitted concentration of half-maximal effect. In outline: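 Stable hCAR/CYP2B6-2.2kb HepG2 line in DMEM with 10% FBS; compounds (15 concentrations) and 0.75 uM PK11195 final, 24 h at 37 C/5% CO2, then ONE-Glo luminescence after 30 min.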

Experiment [5] can be described thus: qHTS assay to identify small molecule antagonists of the estrogen related receptor signaling pathway with the pleiotropic PPARgamma coactivator (PGC) from Tox21 10K library - cell viability counter screen (AID 1224840; active = well fitted cell-killing curve with a large enough effect in the repeat runs, not every such curve was filed as active; note: nearly all actives have a fitted effect of over 40% in size; note: potency is the fitted concentration of half-maximal effect). The method, boiled down: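 Multiplexed viability counter screen in the PGC/ERR cell line: cells treated with DMSO-dissolved compounds for 17.5 hours at 37 C, then viability measured as CellTiter-Fluor fluorescence.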

The target of experiment [6] is Thyrotropin receptor (Homo sapiens) (UniProt P16473). As to the kind of experiment: qHTS assay to identify small molecule agonists of the thyroid stimulating hormone receptor (TSHR) signaling pathway (AID 1224843; calls by dose curve; note: nearly all actives have a fitted effect of over 45% in size; note: potency is the fitted concentration of half-maximal effect). The method, boiled down:
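Compounds are titrated over 15 concentrations, in triplicate, onto TSHR-HEK293 cells seeded at 800/well. Plates sit 30 min at room temperature before cAMP-d2 and anti-cAMP cryptate are added; signal is read after a further hour.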

Experiment [7] is described as follows: qHTS assay to identify small molecule agonists of H2AX (AID 1224845; active = well fitted activation curve with a large enough effect in the signal ratio in the repeat runs, not every such curve was filed as active; the % refers to the signal ratio). The method, boiled down:
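Wild-type CHO-K1 cells plated overnight, then exposed 3 hr at 37C to compounds at 15 concentrations (0.76% DMSO). Lysed, then HTRF anti-pH2AX(S139)-cryptate/anti-H2AX-d2 detection after 24 hr at room temperature; emissions 665 and 620 nm.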

Experiment [8] can be described thus: qHTS RealTime-Glo MT Cell Viability Assay in HepG2 cells - 24 hour (AID 1224867). Note: nearly all actives have a fitted effect of over 50% in size. In outline:
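Viability was tracked continuously by NanoLuc luminescence from prosubstrate reduced by living HepG2 cells, at successive time points over 40 h of compound exposure. Cells with reagent were preincubated 5 h at 37 °C before compound addition.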

Experiment [9] can be described thus: qHTS RealTime-Glo MT Cell Viability Assay in HEK293 cells - 32 hour (AID 1224868). Note: top concentration of the series differs between compounds; nearly all actives have a fitted effect of over 50% in size. In outline: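 Viability tracked continuously by luminescence as live cells reduce a prosubstrate for NanoLuc; HEK293 cells preincubated 5 h, compound-treated at 37 C, and read at 0, 8, 16, 24, 32 and 40 h.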
A short description of experiment [10]: A CellTox Green Cytotoxicity Assay to monitor cytotoxicity in HEK293 cells - 0 hour (AID 1224869). Note: nearly all actives have a fitted effect of over 50% in size. The method, boiled down:
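Cells (HEK293, 600/well) and dye reagent are dispensed together. After 5 h at 37 C, 23 nL compound is pinned in. Plates stay at 37 C for 40 h with fluorescence read at 0h, 8h, 16h, 24h, 32h and 40h.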

Experiment [11] is described as follows: qHTS assay to identify small molecule agonists of the hypoxia (HIF-1) signaling pathway - cell viability counter screen (AID 1224844; calls by dose curve; note: nearly all actives have a fitted effect of over 50% in size; note: potency is the fitted concentration of half-maximal effect). The method, boiled down: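 Cytotoxicity was measured in parallel with the HRE-driven beta-lactamase readout: after 17 hrs of compound exposure at 37C, HRE-bla ME-180 cells received CellTiter-Glo and luminescence was recorded 30 min later.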

The nature of experiment [12]: qHTS assay to identify small molecule agonists of the hypoxia (HIF-1) signaling pathway (AID 1224846; active = well fitted activation curve with a large enough effect in the signal ratio in the repeat runs, not every such curve was filed as active; the % refers to the signal ratio). In outline: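 Compounds from the Tox21 10K library, dissolved in DMSO, are tested for induction of a hypoxia response element–controlled beta-lactamase reporter in ME-180 cells. Exposure lasts 17 hrs at 37C after a 5 hr settling period, followed by CCF4-AM FRET substrate.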

A short description of experiment [13]: qHTS assay to identify small molecule agonists of H2AX - cell viability counter screen (AID 1224847; calls by dose curve; note: top concentration of the series differs between compounds; nearly all actives have a fitted effect of over 30% in size). In outline:
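Viability of CHO-K1 (wild type) cells after 3 hr compound exposure was measured by CellTiter-Glo luminescence.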

Experiment [14] is described as follows: qHTS assay to identify small molecule antagonists of the estrogen related receptor signaling pathway with the pleiotropic PPARgamma coactivator (PGC) from Tox21 10K library (AID 1224841; call rule not given here). The method, boiled down: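 Steps: plate 2,000 PGC/ERR cells per well; incubate 6 h at 37 C with 5% CO2; transfer compounds from DMSO stocks by pin tool; incubate 18 h at 37 C; add One-Glo; measure luminescence 30 min later.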

A short description of experiment [15]: qHTS assay to identify small molecule agonists of the estrogen related receptor signaling pathway with the pleiotropic PPARgamma coactivator (PGC) from Tox21 10K library (AID 1224842). Note: nearly all actives have a fitted effect of over 15% in size. The method, boiled down: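 PGC/ERR reporter cells (NTP line) were seeded 2,000 per well, rested 6 h at 37 C/5% CO2, then pin-dosed with compounds in DMSO for 18 h at 37 C; luciferase read by One-Glo luminescence after 30 min at room temperature.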

Experiment [16] in a line: qHTS assay to identify small molecule antagonists of the estrogen related receptor (ERR) signaling pathway from Tox21 library (AID 1224848). Note: nearly all actives have a fitted effect of over 50% in size. The method, boiled down: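 First, 2,000 ERR cells per well were plated and held 6 h at 37 C/5% CO2. Next, compounds in DMSO were pinned in and left 18 h at 37 C. Finally, ONE-Glo was added and luminescence read after 30 min at room temperature.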

Experiment [17] is described as follows: qHTS assay to identify small molecule agonists of the estrogen related receptor (ERR) signaling pathway from Tox21 library (AID 1224849; calls by dose curve; note: nearly all actives have a fitted effect of over 15% in size). The conditions noted are these: ERR reporter cell line, ONE-Glo luciferase, 18 h; at 92.4 µM (top of the series). In outline:
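Cells carrying the ERR reporter were plated and allowed to settle for 6 h, exposed to library compounds for 18 h at 37 C, then lysed with ONE-Glo and luminescence measured.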

Experiment [18] deals with Nuclear receptor subfamily 1 group I member 3 (Homo sapiens) (UniProt Q14994). As to the kind of experiment: qHTS assay to identify small molecule antagonists of the constitutive androstane receptor (CAR) signaling pathway (AID 1224838).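 Note: HepG2 cells stably expressing hCAR with CYP2B6 luciferase reporter stimulated by CITCO; nearly all actives have a fitted effect of over 40% in size.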 The method, boiled down: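 Antagonist mode used CITCO at a final 50 nM to activate CAR in human hepatoma HepG2 cells carrying stable hCAR and a 2.2 kb CYP2B6 promoter-luciferase construct. Compounds were tested at 15 concentrations over 24 h, with luminescence as the end point.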
Sequence of Nuclear receptor subfamily 1 group I member 3 (Homo sapiens) (Q14994 whole entry, looked up): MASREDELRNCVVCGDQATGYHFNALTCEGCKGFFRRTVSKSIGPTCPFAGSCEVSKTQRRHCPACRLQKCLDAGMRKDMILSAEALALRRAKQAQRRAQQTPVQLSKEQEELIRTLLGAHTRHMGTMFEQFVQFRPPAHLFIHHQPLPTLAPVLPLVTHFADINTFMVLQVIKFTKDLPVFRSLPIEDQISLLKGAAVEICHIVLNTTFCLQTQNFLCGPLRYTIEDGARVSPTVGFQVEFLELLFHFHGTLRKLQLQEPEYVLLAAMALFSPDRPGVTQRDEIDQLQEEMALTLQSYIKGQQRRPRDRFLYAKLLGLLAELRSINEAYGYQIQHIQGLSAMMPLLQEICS
% is set by controls: 0 for no effect and ±100 for the full control effect.

Sequence of Luciferin 4-monooxygenase (Photinus pyralis) (P08659 whole entry, looked up): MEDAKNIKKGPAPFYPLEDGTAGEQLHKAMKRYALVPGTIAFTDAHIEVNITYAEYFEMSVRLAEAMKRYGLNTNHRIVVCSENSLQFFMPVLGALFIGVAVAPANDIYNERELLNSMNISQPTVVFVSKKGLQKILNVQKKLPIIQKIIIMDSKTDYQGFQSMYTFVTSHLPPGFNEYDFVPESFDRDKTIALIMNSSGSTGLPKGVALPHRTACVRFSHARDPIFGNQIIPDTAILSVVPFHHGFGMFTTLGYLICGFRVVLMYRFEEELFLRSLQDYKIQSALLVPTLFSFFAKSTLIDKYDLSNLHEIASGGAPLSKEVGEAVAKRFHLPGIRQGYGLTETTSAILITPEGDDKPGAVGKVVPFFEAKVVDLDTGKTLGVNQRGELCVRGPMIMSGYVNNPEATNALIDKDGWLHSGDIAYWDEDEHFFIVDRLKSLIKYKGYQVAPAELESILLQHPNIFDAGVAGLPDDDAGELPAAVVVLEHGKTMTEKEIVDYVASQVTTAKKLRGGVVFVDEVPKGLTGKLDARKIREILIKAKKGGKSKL
Sequence of Thyrotropin receptor (Homo sapiens) (P16473 whole entry, looked up): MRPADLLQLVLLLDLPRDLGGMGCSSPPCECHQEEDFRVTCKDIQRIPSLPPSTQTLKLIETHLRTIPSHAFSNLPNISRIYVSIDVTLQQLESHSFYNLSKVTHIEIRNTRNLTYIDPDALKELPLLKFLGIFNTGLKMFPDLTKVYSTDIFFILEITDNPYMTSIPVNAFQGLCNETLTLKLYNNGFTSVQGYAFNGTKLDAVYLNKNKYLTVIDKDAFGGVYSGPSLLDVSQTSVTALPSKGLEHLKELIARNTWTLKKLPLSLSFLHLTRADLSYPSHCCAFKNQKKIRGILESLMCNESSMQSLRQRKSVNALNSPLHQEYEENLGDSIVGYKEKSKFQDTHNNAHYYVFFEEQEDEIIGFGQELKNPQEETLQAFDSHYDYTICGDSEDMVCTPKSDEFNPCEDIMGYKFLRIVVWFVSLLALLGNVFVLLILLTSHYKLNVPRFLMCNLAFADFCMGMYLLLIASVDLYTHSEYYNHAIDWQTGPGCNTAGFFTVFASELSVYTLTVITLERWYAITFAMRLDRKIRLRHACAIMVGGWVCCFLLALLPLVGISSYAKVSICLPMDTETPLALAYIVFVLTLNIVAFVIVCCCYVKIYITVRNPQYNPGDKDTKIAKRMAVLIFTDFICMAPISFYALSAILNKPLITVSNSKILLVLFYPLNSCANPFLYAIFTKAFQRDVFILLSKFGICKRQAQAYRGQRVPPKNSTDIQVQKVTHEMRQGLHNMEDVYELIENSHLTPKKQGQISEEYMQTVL

For the compound `O=C(c1ccc(O)cc1)c1ccc(O)cc1O`, the Potency result in [1], in experiment [3], in experiment [5], in [6], in experiment [7] and in experiment [8] was “inactive” in each case. In addition, the Potency entry in experiment [9] and in experiment [10] was “inactive” in each case. Also, the Potency in [2] is 71.8 µM (active) and 39.9 µM (active); in experiment [4], 27.6 µM (active) and 54.5 µM (active).
As to `c1ccc2[nH]cnc2c1`, the Potency result in experiment [1], in experiment [2], in experiment [3], in experiment [4], in experiment [5] and in experiment [11] was “inactive” throughout. The Potency result in experiment [7], in experiment [13], in [8], in experiment [9] and in experiment [10] was “inactive” in each case. Also, the compound was classed as inactive in experiment [12].
Consider `Cc1cc(Cc2ccc(N)c(C)c2)ccc1N`, for which the Potency entry in experiment [1], in experiment [2], in [3], in experiment [5], in experiment [11] and in experiment [7] was “inactive” throughout. Further, the Potency result in experiment [8] and in experiment [9] was “inactive” throughout. In experiment [4], the Potency is 48.6 µM (active). In addition, the compound was called inactive in experiment [12].
With `O=[N+]([O-])c1cccc(Cl)c1`, the Potency result in experiment [1], in experiment [2], in [3], in experiment [5], in experiment [14] and in [15] was “inactive” throughout. Also, the Potency result in experiment [11], in [7], in [16], in experiment [8] and in [9] was “inactive” throughout. In addition, the Potency in experiment [6] was 6.74 µM (active) and inactive. For the same compound, the activity change, positive = activation in experiment [17] is 8.37% (inactive) and -4.75% (inactive).
With `CC(C)(C)C(=O)C1C(=O)c2ccccc2C1=O`, the Potency was 60.5 µM (active) and 43.3 µM (active) in experiment [1]; 31.4 µM (active) in experiment [2]; 48.1 µM (active) and inactive in experiment [5]. Besides, the Potency result in experiment [18], in [6], in experiment [11], in experiment [8], in experiment [9] and in experiment [10] was “inactive” in each case. The call in experiment [12] was inactive.
As to `Nc1c(S(=O)(=O)O)cc(Br)c2c1C(=O)c1ccccc1C2=O`, the Potency result in experiment [1] was “inactive and 24.3 µM (active)”; in experiment [2], 35.6 µM (active). Further, the Potency result in [5], in experiment [6], in experiment [11], in [13], in experiment [8] and in [9] was “inactive” each time. Moreover, in experiment [10], the Potency result is “inactive”. Also, in experiment [12], the outcome was inactive.
As to `CC1CC(OC(=O)c2ccccc2O)CC(C)(C)C1` (centres undefined), the Potency entry in experiment [1], in [2], in [3], in experiment [4], in experiment [5] and in experiment [6] was “inactive” throughout. In addition, the Potency result in experiment [7], in experiment [13], in [8], in experiment [9] and in experiment [10] was “inactive” throughout. Also, the Potency in [11] was 48.5 µM (active) and inactive.
For the compound `CC1=C(/C=C/C(C)=C/C=C/C(C)=C/CO)C(C)(C)CCC1`, the Potency entry in experiment [1], in experiment [2], in experiment [3], in [5], in experiment [14] and in experiment [15] was “inactive” each time. Besides, the Potency entry in experiment [11], in experiment [7], in [13], in experiment [16], in experiment [8] and in experiment [9] was “inactive” each time. The Potency entry in experiment [10] is “inactive”. Moreover, the activity change, positive = activation in [17] was -2.72% (inactive) and -18.5% (inactive).
`CC(=O)[C@@]1(O)CC[C@H]2[C@@H]3CCC4=CC(=O)CC[C@]4(C)[C@H]3CC[C@@]21C`: the Potency result in experiment [1], in [2], in experiment [5], in [6], in [11] and in [7] was “inactive” throughout. Also, the Potency result in experiment [13], in experiment [8] and in experiment [10] was “inactive” each time.
`COCC(C)O` (centres undefined): the Potency entry in experiment [1], in experiment [2], in [3], in [5], in experiment [14] and in experiment [15] was “inactive” throughout. Further, the Potency entry in experiment [6], in [11], in experiment [7], in experiment [16], in [8] and in experiment [9] was “inactive” each time. For the same compound, in experiment [10], the Potency result is “inactive”. Moreover, the activity change, positive = activation in experiment [17] is -0.602% (inactive) and 6.16% (inactive).

For the origin of these results see PubChem BioAssay (Tox21).
